In PubChem BioAssay (NCI):
The panel holds about 83,000 compounds, 20% with a hit somewhere; the sample as a whole holds those more often.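 Single-dose data. Exposure time 48 hours. Values below 10 considered active.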 Values without a mark were called inactive. Calls of active or inactive are those of the source.

These molecules were tested on MDA-MB-468 breast (assay: NCI-60 one-dose screen, 48 h (100 = growth as untreated, 0 = no growth, -100 = all killed)). Conditions: 1 µM.
Method: Growth inhibition of the MDA-MB-468 human Breast tumor cell line is measured as a screen for anti-cancer activity. Cells are grown in 96 well plates and exposed to the test compound for 48 hours. Compounds are tested at a single concentration, which is 10^-5 M for most compounds. The reported endpoint is percent growth (GI% or GIPRCNT), where numbers from 0 - 100% represent growth inhibition, and numbers from -100% - 0 represent cell death. For example, a value of 40 represents 60% growth inhibition. A value of 0 means no net growth occurred over the course of the experiment. A value of -40 indicates 40% of cells at the beginning of the experiment died by the end of the experiment. A value of -100 means all cells are dead at the end of the experiment.
NCI-60 Human Tumor Cell Lines Screen was performed using the standard one-dose NCI protocol, which is described in more detail at https://dtp.cancer.gov/discovery_development/nci-60/default.htm.
Compounds with GIPRCNT values below 10 were considered active. Activity score was based on GIPRCNT using the following formula: […]
Score is 0 for GIPRCNT values of 100 or above, 50 for GIPRCNT values of 0, and 100 for GIPRCNT values of -100.

Structure (SMILES) | growth
CC/C(=C(/c1ccc(O)cc1)c1ccc(OCCN(C)C(=O)COCCOCCNC(=O)c2ccc3c(c2)CN([C@@H]2CCC(=O)NC2=O)C3=O)cc1)c1ccccc1 | 5.9% (active)

Same assay, conditions: 10 µM

Structure (SMILES) | growth
CC/C(=C(/c1ccc(O)cc1)c1ccc(OCCN(C)C(=O)COCCOCCNC(=O)c2ccc3c(c2)CN([C@@H]2CCC(=O)NC2=O)C3=O)cc1)c1ccccc1 | -23.9% (active)

Same assay, conditions: 10 µM unless noted

Structure (SMILES) | growth
COc1ccc(-c2cc(C)nc3[nH]c(=O)sc23)cc1 | 76%
O=C(N=Nc1c(O)[nH]c2ccc(Cl)cc12)c1ccc2nc(-c3ccc(Cl)cc3)[nH]c2c1 | -80.7% (active)
COc1ccc2c(c1)C(Sc1ccc(Cl)cc1)c1c(nc(N)c(C#N)c1N)O2 (stereo not given) | 77.9%
Fc1ccc(N2CC(Cn3c(C(F)(F)F)cc4c(Cl)ncnc43)C2)c(F)c1 | -50.5% (active)
Cc1ccc(Cl)cc1NC(=O)N/C(N)=N/c1nc2ccccc2s1 | -30.1% (active)
CC(=O)C[n+]1cccc2c3ccccc3ccc21 | 8.54% (active)
COC(=O)c1cc(C(C)=O)n2c3ccccc3c3ccccc3c12 | 65.8%
O=C(CSc1nnc(-c2ccc(-c3nc4ccc(Cl)cc4[nH]3)cc2)o1)Nc1ccc(Cl)cc1 | 72.4%
O=C(Nc1ccc(-c2ccc3c(c2)NC(=O)/C3=C\c2ccc[nH]2)cc1)Nc1cccc(Cl)c1 | -55.5% (active)
COc1cc(C2CC(c3cc(OC)c(OC)c(OC)c3)=Nc3c(N)nc(N)nc3N2)ccc1Oc1nc(Nc2ccc(F)cc2)nc(N(C)C)n1 (stereo not given) | -22.6% (active)
O=C(CSc1nc2ccccc2c(=O)[nH]1)NNC(=O)c1ccccc1Cl | 137%
CN1C(=O)C(O)(CC(=O)c2cc3ccccc3oc2=O)c2ccccc21 (stereo not given) | 82.6%
COc1cccc(C(N)=Nc2ccc(OCCCCCCCCn3cncn3)cc2)c1 | 24.8%
Cc1ccc(C(C(=O)NC2CCCCC2)N(Cc2ccccc2Cl)C(=O)c2ccc(CN3CCOCC3)o2)o1 (stereo not given) | 84.7%
COc1ccc2[nH]c(=O)c(CSc3ccccc3Nc3nccc(-c4ccc(C(F)(F)F)cc4)n3)cc2c1 | 13.6%
CS(=O)(=O)Nc1cc(-c2ccc3ncnc(N4CCc5cc(F)c(Cl)cc54)c3c2)cnc1Cl | -60.2% (active)
COc1ccc2[nH]cc(-c3cc(N)n4nc(-c5c[nH]c6ccccc56)cc4n3)c2c1 | -67.8% (active)
Cc1ccccc1NC(=O)c1cccc(NC(=O)CCl)c1 | -0.88% (active)
COc1ccc2[nH]c(O)c(N=Nc3nc(-c4ccc(C#N)cc4)cs3)c2c1 | 77.5%

Structure (SMILES) | growth
COc1ccc(-c2cc(C(=O)N=Nc3c(O)[nH]c4ccc(Cl)cc34)c3ccccc3n2)cc1 | 74.9%
N#Cc1c(NC(=O)N2CCOCC2)n(-c2ccc(OC(F)(F)F)cc2)c2cc(F)ccc12 | 89.1%
COc1ccccc1/C=C/c1cccc(NC(=S)NCCCCN(C)C)c1 | -86% (active)
FC(F)(F)CN1CCN(CCn2c(C(F)(F)F)cc3c(Cl)ncnc32)CC1 | -64% (active)
Cc1nn(-c2ccccc2)c2nc(C)n(C(=O)N/N=C/c3ccccc3)c(=O)c12 | 115%
NS(=O)(=O)c1cccc(Nc2nc(SCC(=O)c3ccc(F)cc3)nc3ccccc23)c1 | -9.09% (active)
COc1cc(CNC(=O)[C@]23CCC(C)(C)CC2C2=CCC4[C@@]5(C)CCC(OC(C)=O)C(C)(C)C5CC[C@@]4(C)[C@]2(C)CC3)ccc1OCc1cn(-c2ccc(Cl)cc2Cl)nn1 (stereo not given in full) | 112%
COC(=O)c1c(C(=O)OC)c2c3ccccc3c3ccccc3n2c1C(=O)C(F)(F)F | 92%
CN(C)c1ccc(/C=C/c2n(Cc3ccc4ccccc4c3)c3ccccc3[n+]2Cc2ccc3ccccc3c2)cc1 | -82.2% (active)
CC[C@@]12CC(C(=O)OC)=C3Nc4cc5c(cc4[C@@]34CCN(C[C@H]3O[C@H]31)[C@@H]24)[C@@H]1[C@H](O5)[C@@H](O)[C@@]2(CC)CC(C(=O)OC)=C3Nc4cc(O)ccc4[C@@]34CCN1[C@@H]24 | -78.5% (active)
CCOc1ccccc1[C@H]1C(C(=O)c2ccc(Cl)cc2)C2(N[C@@H]1c1ccccc1)C(=O)Nc1ccc(Br)cc12 (stereo not given in full) | -21.5% (active)
CN(C)c1nc(NCCNS(=O)(=O)c2ccc(C3=Nc4c(N)nc(N)nc4NC(c4ccc(C(F)(F)F)cc4)C3)cc2)nc(N2CCOCC2)n1 (stereo not given) | 5.66% (active)
C=CCn1c(O)c(N=Nc2nc(-c3cc4ccccc4oc3=O)cs2)c2ccccc21 | 70.3%
COc1ccc(N=Nc2c(N)nn3c(-c4ccc5c(c4)C=S=C5)ccnc23)cc1 | 16.6%
CC(C)C[C@H](NC(=O)[C@@H]1CCCCCCCCCCC(=O)N[C@@H](CC(=O)N2CCC[C@@H]2C2CCCC2)C(=O)N1)B(O)O | -70.6% (active)
CNS(=O)(=O)N1CCc2c(Br)c3c(c(OC)c2C1CCc1ccccc1)OCO3 (stereo not given) | -63.1% (active)
COc1ccc(C(=O)C[n+]2cccc3c4ccccc4ccc32)cc1 | 2.93% (active)
Cc1cccc(/C=C/c2ccc(NC(=S)NCCCCN(C)C)cc2)c1 | -83.5% (active)
COc1ccc2ccccc2c1/C=C1\SC(=Nc2ccc(O)cc2)NC1=O | -34.7% (active)
